The text below walks through data of the supplement of paper PMC6555819.

Common to all, as to assay: PBM binding z-score (relative to random genomic background probes); higher = stronger binding; sequences stand for … in GC…GCGATTGACAGCGTAGAATGAAGG
In experiment [1] the test system is FXR:RXRa (NR concentration 270 nM, RXRa partner concentration 90 nM). The procedure, abridged: (§1)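 Binding z-scores were set against random background probes. The data came from custom Agilent 4×180K protein-binding microarrays carrying double-stranded probes with 34-nt variable regions, incubated 1 h with ligand-free nuclear receptor dimers. Partner-specific antibodies detected binding, and scanned fluorescence was regression-normalized.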

The test system of experiment [2] is LXRa:RXRa (NR concentration 270 nM, RXRa partner concentration 90 nM). In a few lines:
as §1

The subject of experiment [3] is LXRa homodimer (NR concentration 270 nM). The procedure, abridged:
as §1

Experiment [4] concerns LXRb:RXRa (NR concentration 270 nM, RXRa partner concentration 90 nM). In a few lines:
as §1

For experiment [5], the system named is LXRb homodimer (NR concentration 270 nM). In a few lines: as §1
The test system of experiment [6] is PPARa:RXRa (NR concentration 270 nM, RXRa partner concentration 90 nM). In a few lines: as §1
Experiment [7] relates to PPARg:RXRa (NR concentration 180 nM, RXRa partner concentration 90 nM). In a few lines: as §1
Experiment [8] deals with PPARg:RXRa 270nM:90nM, anti-RXR (NR concentration 270 nM, RXRa partner concentration 90 nM). In a few lines: as §1
The test system of experiment [9] is PPARg:RXRa 30nM:10nM, anti-RXR (NR concentration 30 nM, RXRa partner concentration 10 nM). The procedure, abridged:
as §1

For experiment [10], the system named is PPARg:RXRa 90nM:30nM, anti-RXR (NR concentration 90 nM, RXRa partner concentration 30 nM). The procedure, abridged: as §1
Experiment [11] concerns PPARg:RXRa DBDmut IVT, anti-RXR (DBD mutation: RXRa K156A/R161A, NR concentration 270 nM, RXRa partner concentration 90 nM). In a few lines:
as §1

Experiment [12] has as its system PPARg:RXRa IVT, anti-PPARg (NR concentration 270 nM, RXRa partner concentration 90 nM). In a few lines: as §1
The subject of experiment [13] is PPARg DBDmut:RXRa IVT, anti-PPARg (DBD mutation: PPARg1 K132A/R137A, NR concentration 270 nM, RXRa partner concentration 90 nM). In a few lines:
as §1

Experiment [14] deals with PPARg DBDmut IVT, anti-PPARg (DBD mutation: PPARg1 K132A/R137A, NR concentration 270 nM). In a few lines:
as §1

In experiment [15] the test system is PPARg homodimer (NR concentration 180 nM). In a few lines: as §1
The subject of experiment [16] is PXR:RXRa (NR concentration 270 nM, RXRa partner concentration 90 nM). The procedure, abridged: as §1
Experiment [17] deals with PXR homodimer (NR concentration 270 nM). The procedure, abridged:
as §1

The subject of experiment [18] is RARa:RXR (NR concentration 270 nM, RXRa partner concentration 90 nM). The procedure, abridged: as §1
The test system of experiment [19] is RARa homodimer (NR concentration 270 nM). In a few lines:
as §1

In experiment [20] the test system is RARb:RXRa (NR concentration 270 nM, RXRa partner concentration 90 nM). In a few lines:
as §1

TGAACGAGGTTAAAGATCAGGGAACGTGGCGTCG: the PBM binding z-score in experiment [1] is 2.87; in [2], 2.22; in experiment [3], -0.236; in experiment [4], 1.57; in experiment [5], -0.0519; in experiment [6] it was 4.05. The PBM binding z-score was 5.17 in [7]; 5.68 in experiment [8]; 4.28 in experiment [9]; 6 in [10]; 1.29 in [11]; 2.81 in experiment [12]. Moreover, the PBM binding z-score in experiment [13] is 0.475; in experiment [14], -0.0335; in experiment [15] it was 0.615; in [16], 1.99; in experiment [17], -0.0143; in experiment [18], 2.94. Moreover, the PBM binding z-score in experiment [19] was -0.0319; in [20], 1.95.

Turning to TCTATTAGTTGAAGGGCAACCAACGAGTCCGTTT, the PBM binding z-score in experiment [1] stood at 0.452; in [2], 0.763; in [3], 0.54; in [4], 0.694; in experiment [5] it was 0.122; in experiment [6], 0.554. The PBM binding z-score in experiment [7] is -0.00575; in experiment [8] it was 1.94; in [9], 3.75; in experiment [10], 2.69; in experiment [11], 2.05; in experiment [12] it was 0.417. The PBM binding z-score came out at 0.246 in [13]; 1.16 in experiment [14]; 0.593 in [15]; 0.786 in [16]; 0.837 in experiment [17]; 0.718 in [18]. Further, the PBM binding z-score in experiment [19] is 1.55; in [20], 1.46.

CTCGAAAGGTCGGTTGAGGTGAGTATTCGGATAA: the PBM binding z-score in experiment [1] is 2.94; in experiment [2] it was 1.75; in [3], -0.326; in experiment [4], 1.32; in experiment [5], -0.125; in experiment [6] it was 2.56. Further, the PBM binding z-score in [7] is -0.124; in experiment [8], 1.15; in experiment [9], 0.0232; in [10] it was 0.23; in [11] it was 0.311; in experiment [12] it was 0.955. Further, the PBM binding z-score in experiment [13] is -0.267; in [14] it was 0.135; in experiment [15] it was 1.02; in experiment [16], 3.05; in experiment [17], -0.0873; in [18], 2.04. Also, the values for the PBM binding z-score in experiment [19] and in experiment [20] were 0.255 and 3.25, respectively.

On to ATCGAAAGGTCGGGGTGAGTATAGAGAAAGGGAA, for which the PBM binding z-score in experiment [1] was found to be 3.39; in experiment [2], 3.1; in [3], 0.378; in [4], 3.56; in experiment [5], 1.97; in experiment [6], 4.39. Also, the PBM binding z-score amounted to 2.87 in experiment [7]; 2.83 in experiment [8]; 1.07 in experiment [9]; 2.04 in [10]; 1.56 in experiment [11]; 2.45 in [12]. The PBM binding z-score in [13] turned out to be 1.09; in [14], 2.25; in [15], 1.98; in experiment [16], 2.77; in experiment [17], 1.39; in experiment [18] it was 3.03. In addition, the PBM binding z-score in [19] is 1.53; in experiment [20] it was 3.83.

Turning to CGAACTAGGTCAGAACAGGACAGTGAGGGATGAT, the PBM binding z-score in experiment [1] was 1.59; in experiment [2] it was 0.807; in experiment [3], -0.0765; in experiment [4] it was 0.315; in experiment [5] it was -0.376; in [6], 2.96. Further, the PBM binding z-score stood at 5.04 in experiment [7]; 4.45 in experiment [8]; 1.74 in [9]; 3.43 in experiment [10]; 7.05 in experiment [11]; 7.16 in [12]. Moreover, the PBM binding z-score in [13] turned out to be 2.36; in experiment [14], 0.0779; in [15] it was 0.578; in experiment [16], 0.829; in experiment [17], 0.211; in [18], 1.06. The PBM binding z-score worked out at 0.238 in experiment [19] and 2.94 in experiment [20].

For TCTCGGAGGACACGAGAGGTCAGAGCTCGACATC, the PBM binding z-score in experiment [1] is 2.17; in [2], 3.37; in experiment [3], 2.61; in [4] it was 2.53; in [5] it was -0.47; in experiment [6], 2.99. The PBM binding z-score in [7] is 0.952; in [8], 1.88; in experiment [9], 1.53; in experiment [10] it was 1.48; in experiment [11], 1.28; in [12] it was 1.31. Besides, the PBM binding z-score was -0.0103 in experiment [13]; -0.495 in experiment [14]; 1.51 in [15]; 3.78 in experiment [16]; 0.385 in experiment [17]; 3.56 in experiment [18]. The PBM binding z-score is -0.143 in experiment [19] and 3.84 in experiment [20].

Consider ACAGACAGGTGAGTGACGGTAACTCAGCTGGACG, for which the PBM binding z-score in experiment [1] was -0.187; in [2] it was -0.0958; in experiment [3], -0.572; in experiment [4], -0.393; in [5], -0.746; in experiment [6], -0.129. Also, the PBM binding z-score in experiment [7] was 0.633; in experiment [8], 0.0382; in experiment [9] it was -0.358; in [10], -0.388; in experiment [11] it was 0.522; in [12], 0.563. Besides, the PBM binding z-score in experiment [13] is 0.246; in experiment [14], 0.557; in [15], -0.526; in [16] it was -0.527; in [17] it was -0.705; in experiment [18] it was -0.525. The PBM binding z-score in experiment [19] is -0.487; in experiment [20] it was 0.377.
